Compound activity (PubChem)
Sampled rows, rich in hits. Any-hit rate of the full collection: about 19%.
DT40 TDP1 no CPT – qHTS for Inhibitors of human tyrosyl-DNA phosphodiesterase 1 (TDP1): qHTS in cells in absence of CPT; Potency, µM (doses to about 46.2 µM), for the others: top-dose activity change, negative = growth inhibition, actives largely listed as inhibitors; AID 686978, 2013; 420,000 compounds, 15% hits; DT40 Tdp1-/- hTDP1 cells, no CPT, ATP luminescence, 48 h; also: potency is read from the fitted curve at half-maximal effect; nearly all actives have a fitted effect of over 55% in size
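Readout: luminescence from CellTiter-Glo after 30 min in the dark at RT. Cells: DT40 Tdp1-/- with stable hTDP1, 400/well. Exposure: compounds alone, ≥48 hr, 37 °C.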
HT1080NT lethal – kills 2HG-producing HT-1080-NT fibrosarcoma cells. HT-1080-NT fibrosarcoma viability, CellTiter-Glo ATP luminescence, 48 h. Potency, µM (series often up to 46.1 µM), without a hit: top-dose activity, negative = less viability, most hits filed as cytotoxic. 360,000 compounds, 1.6% hits;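 also: NT is the 2HG producing partner of a matched IDH1 knockdown line; potency is read from the fitted curve at half-maximal effect; 0% = DMSO-treated cells and -100% = media-only wells without cells; nearly all actives have a fitted effect of over 55% in size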
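Viability of the 2HG-overproducing fibrosarcoma line after 48 hours of compound exposure at 37 degrees C was determined by luminescence with CellTiter-Glo, and concentration-effect curves were then fitted and categorized.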
IL1B secr inh – blocks inflammasome-driven IL-1 beta release | THP-1 LPS/ATP IL-1B secretion, AlphaLISA, 16 h; stronger effect = lower value | activity change, % at 57.5 µM | 360,000 compounds, 4.7% hits | AID 743279; in the data active = activity change below about -50%; inconclusive = mostly about -30% to -49%
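THP-1 cells pretreated 1 hr with compounds (up to 57.5 uM final), then stimulated with LPS (250 ng/mL final) plus ATP (1.25 mM final); secreted IL-1B measured by AlphaLISA after 16 hr, decreased signal indicating inhibition.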
DT40 TDP1 CPT – growth inhibition of DT40 Tdp1-/-;hTDP1 cells with camptothecin (screen for TDP1 inhibitors); chicken DT40 Tdp1-/-;hTDP1 cells + 20 nM CPT, ATP luminescence, 48 h; Potency, µM (top dose mostly 46.2 µM), without a hit: at the highest dose activity change, negative = growth inhibition, most hits filed as inhibitors; 420,000 compounds, 12% hits; also: potency is read from the fitted curve at half-maximal effect; nearly all actives have a fitted effect of over 55% in size
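Cell growth measured by CellTiter-Glo luminescence after a minimum 48 h, 37 C compound exposure with 20 nM CPT in Tdp1-knockout DT40 cells stably expressing hTDP1, seeded 400/well; qHTS titration format.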
HT1080 IDH1KD tx – HT-1080 IDH1 knockdown cell toxicity (counter line) | HT-1080 IDH1 knockdown viability, ATP luminescence, 48 h | Potency, µM (titrated, usually from 46.1 µM), for inactives: top-dose activity, negative = toxicity, hits mostly cytotoxic | 360,000 compounds, 2% hits | AID 686971;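 also: potency is read from the fitted curve at half-maximal effect; 0% = DMSO wells and -100% = cell-free medium wells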
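CellTiter-Glo luminescence after 48 h compound exposure at 37 degrees C of IDH1-knockdown HT-1080 cells in 5% FBS RPMI. %Activity scaled between DMSO wells and cell-free media wells, with curves fitted and assigned curve classes.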
Numbers without * were called inactive; [ ] = dose if it differs, or a comment. Unless noted, calls follow the shape of the dose curve; as a rule, active = well fitted curve in the direction sought with a large enough effect; inconclusive = small, poorly fitted or top-dose-only effect, or another doubt; inactive = no such curve, though single readings can be large; an effect the other way counts as inactive or inconclusive. Unless noted, % is scaled to controls: 0 for no effect and ±100 for the full control effect.

Results for CCCCC1(CC(=O)OC)C(=O)N(c2ccccc2)N(c2ccccc2)C1=O ?
DT40 TDP1 no CPT: -23%; HT1080NT lethal: 3%; IL1B secr inh: -10; DT40 TDP1 CPT: 7%; HT1080 IDH1KD tx: 3%

Results for O=C(NCCCN1CCCCC1)c1[nH]c2ccccc2c1Sc1ccc(Cl)cc1 ?
DT40 TDP1 no CPT: 21µM*; DT40 TDP1 CPT: 21µM*

How did CC(C)OCCCNc1ncnc2sc3c(c12)CCCC3 do in these assays?
DT40 TDP1 no CPT: 23µM*; DT40 TDP1 CPT: 21µM*

What do the screens show for `COC(=O)C1(C(=O)OC)CCCCN(S(=O)(=O)c2ccc(C)cc2)CCC1`?
DT40 TDP1 no CPT: 21µM*; HT1080NT lethal: -2%; IL1B secr inh: 3; DT40 TDP1 CPT: inconclusive; HT1080 IDH1KD tx: -14%

How did CC1Cc2ccccc2N1C(=O)Cn1cnc2c1c(=O)n(C)c(=O)n2C (configuration not stated) do in these assays?
DT40 TDP1 no CPT: 23µM*; HT1080NT lethal: -3%; IL1B secr inh: inactive; DT40 TDP1 CPT: inconclusive; HT1080 IDH1KD tx: -4%

How did Cc1cc(OCCn2c(C3CC(=O)N(Cc4ccc(F)cc4)C3)nc3ccccc32)ccc1Cl (configuration not stated) do in these assays?
DT40 TDP1 no CPT: 26µM*; DT40 TDP1 CPT: inconclusive

How did O=C(CC1(O)C(=O)N(CCc2ccccc2)c2ccccc21)c1ccccn1 (configuration not stated) do in these assays?
DT40 TDP1 no CPT: 5.2µM*; HT1080NT lethal: 15%; IL1B secr inh: -10; DT40 TDP1 CPT: 2.6µM*; HT1080 IDH1KD tx: 25%

How did CN1OC[C@@H]2CN[C@H](c3ccc(-c4ccc(C#N)cc4)cc3)C[C@@H]21 do in these assays?
DT40 TDP1 no CPT: 23µM*; HT1080NT lethal: -3%; IL1B secr inh: 6; DT40 TDP1 CPT: 18µM*; HT1080 IDH1KD tx: -7%

How did COc1cc(CNc2ccc(N3CCCC3)cc2)cc(Cl)c1OC do in these assays?
DT40 TDP1 no CPT: 2.6µM*; HT1080NT lethal: 16µM*; IL1B secr inh: inconclusive; DT40 TDP1 CPT: 2.3µM*; HT1080 IDH1KD tx: inconclusive

What do the screens show for `Cc1cc(C)cc(NC(=O)Oc2ccccc2N2CCCCC2)c1`?
DT40 TDP1 no CPT: -21%; HT1080NT lethal: 25%; DT40 TDP1 CPT: 0%; HT1080 IDH1KD tx: 9%

What do the screens show for `Cn1c2ccccc2c(=O)c2ccc(F)cc21`?
DT40 TDP1 no CPT: inconclusive; HT1080NT lethal: 7%; IL1B secr inh: -51*; DT40 TDP1 CPT: inconclusive; HT1080 IDH1KD tx: 2%

How did COC(=O)CNC(=O)Cn1c(=O)n(Cc2ccc(F)cc2)c(=O)c2sccc21 do in these assays?
DT40 TDP1 no CPT: inconclusive; HT1080NT lethal: -4%; IL1B secr inh: inconclusive; DT40 TDP1 CPT: inconclusive; HT1080 IDH1KD tx: -18%

What do the screens show for `O=C(NC1CC1)c1ccc(CSCc2ccc(Cl)cc2)o1`?
DT40 TDP1 no CPT: 21µM*; HT1080NT lethal: -20%; IL1B secr inh: -15; DT40 TDP1 CPT: inconclusive; HT1080 IDH1KD tx: -21%

How did O=C1CSC(=S)N1 do in these assays?
DT40 TDP1 no CPT: 0%; HT1080NT lethal: 30%; IL1B secr inh: -17; DT40 TDP1 CPT: -17%; HT1080 IDH1KD tx: 16%

Results for Cc1ccc(C23CC4CC(CC(C(=O)NC(C)C(=O)O)(C4)C2)C3)cc1 (configuration not stated) ?
DT40 TDP1 no CPT: -19%; HT1080NT lethal: 16%; IL1B secr inh: 6; DT40 TDP1 CPT: -1%; HT1080 IDH1KD tx: 4%

Results for CO[C@H]1C[C@@H]2CC[C@@H](C)[C@@](O)(O2)C(=O)C(=O)N2CCCC[C@H]2C(=O)O[C@H](C(C)C[C@H]2CC[C@@H](O)[C@H](OC)C2)CC(=O)[C@H](C)/C=C(\C)[C@@H](O)[C@@H](OC)C(=O)[C@H](C)C[C@H](C)/C=C/C=C/C=C/1C (some centres not stated) ?
DT40 TDP1 no CPT: inconclusive; DT40 TDP1 CPT: 0.0079µM*

What do the screens show for `Cc1ccc(NNC(=O)c2sccc2Cl)c(C)c1`?
DT40 TDP1 no CPT: inconclusive; HT1080NT lethal: -9%; DT40 TDP1 CPT: inconclusive; HT1080 IDH1KD tx: -19%

Results for COc1cccc(C2c3cc4c(cc3OC(C)(N3CCCC3)C2C)OCO4)c1O (configuration not stated) ?
DT40 TDP1 no CPT: 10µM*; HT1080NT lethal: inconclusive; IL1B secr inh: -66*; DT40 TDP1 CPT: 13µM*; HT1080 IDH1KD tx: inconclusive

What do the screens show for `Cc1cc(C)c(C(=O)COC(=O)Cn2c(C)csc2=O)cc1C`?
DT40 TDP1 no CPT: 0%; HT1080NT lethal: 6%; IL1B secr inh: inconclusive; DT40 TDP1 CPT: 4%; HT1080 IDH1KD tx: 10%

What do the screens show for `CC(=O)Nc1nc2ccc(S(=O)(=O)N3CCCC3)cc2s1`?
DT40 TDP1 no CPT: -18%; HT1080NT lethal: 5%; IL1B secr inh: 70; DT40 TDP1 CPT: inconclusive; HT1080 IDH1KD tx: 9%

What do the screens show for `CC(C)C(NC(=O)c1c(F)cccc1F)C(=O)NC1CC(C)(C)NC(C)(C)C1` (configuration not stated)?
DT40 TDP1 no CPT: -17%; HT1080NT lethal: 15%; IL1B secr inh: 8; DT40 TDP1 CPT: 1%; HT1080 IDH1KD tx: 8%

What do the screens show for `CC1CCc2c(sc3ncnc(N4CCOCC4)c23)C1` (configuration not stated)?
DT40 TDP1 no CPT: inconclusive; HT1080NT lethal: inconclusive; IL1B secr inh: 5; DT40 TDP1 CPT: inconclusive; HT1080 IDH1KD tx: inconclusive

How did Cn1nc(C(F)(F)F)c(-c2ccc(Br)cc2)c1NC(=O)c1nccnc1C(=O)O do in these assays?
DT40 TDP1 no CPT: 18%; HT1080NT lethal: 15%; IL1B secr inh: 1; DT40 TDP1 CPT: 17%; HT1080 IDH1KD tx: 24%

What do the screens show for `CCc1ccc(NC(=O)CN(C(=O)N2CCN(CC)CC2)S(=O)(=O)c2ccc(C)cc2)cc1`?
DT40 TDP1 no CPT: -3%; HT1080NT lethal: 0%; IL1B secr inh: -55*; DT40 TDP1 CPT: 1%; HT1080 IDH1KD tx: 4%

How did CCOC(=O)[C@]12CCCC=C1N(CCC1=CCCCC1)C(=O)[C@H](CC(=O)NCc1cccc3ccccc13)C2 do in these assays?
DT40 TDP1 no CPT: 16µM*; HT1080NT lethal: -29%; IL1B secr inh: 13; DT40 TDP1 CPT: inconclusive; HT1080 IDH1KD tx: -25%

How did CCOC(=O)c1ccc(NC(=S)N(CCCN2CCCC(C)C2)Cc2cccs2)cc1 (configuration not stated) do in these assays?
DT40 TDP1 no CPT: 26µM*; HT1080NT lethal: 0%; IL1B secr inh: -81*; DT40 TDP1 CPT: inconclusive; HT1080 IDH1KD tx: -5%

How did COC(=O)c1scc(C#N)c1N/N=C(\C#N)S(=O)(=O)c1ccc(Cl)cc1 do in these assays?
DT40 TDP1 no CPT: 4.6µM*; HT1080NT lethal: inconclusive; IL1B secr inh: 12; DT40 TDP1 CPT: 4.1µM*; HT1080 IDH1KD tx: inconclusive

Results for O=C(CSc1nc2ccccc2c(=O)n1CC1CCCCC1)N1CCOCC1 ?
DT40 TDP1 no CPT: inconclusive; HT1080NT lethal: -5%; IL1B secr inh: -24; DT40 TDP1 CPT: inconclusive; HT1080 IDH1KD tx: -7%

Results for Cc1ccc(S(=O)(=O)NCCn2nc(C)cc2C)cc1 ?
DT40 TDP1 no CPT: -6%; HT1080NT lethal: 2%; IL1B secr inh: 3; DT40 TDP1 CPT: 11%; HT1080 IDH1KD tx: 4%

Results for CCCCn1cnc2c(SCc3ccc(Br)cc3)nc(N)nc21 ?
DT40 TDP1 no CPT: inconclusive; HT1080NT lethal: 15µM*; IL1B secr inh: -84*; DT40 TDP1 CPT: inconclusive; HT1080 IDH1KD tx: 16µM*

Results for COc1ccccc1NS(=O)(=O)c1ccc(C)c(C(=O)NCC(c2cccs2)N2CCOCC2)c1 (configuration not stated) ?
DT40 TDP1 no CPT: inconclusive; HT1080NT lethal: -1%; IL1B secr inh: 0; DT40 TDP1 CPT: inconclusive; HT1080 IDH1KD tx: -5%
